According to the supplement of paper PMC6555819:

What was measured:
Experiment in all cases: PBM binding z-score (relative to random genomic background probes); higher = stronger binding; sequences stand for … in GC…GCGATTGACAGCGTAGAATGAAGG
[1] = tested on: PPARg:RXRa DBDmut IVT, anti-RXR (DBD mutation: RXRa K156A/R161A, NR concentration 270 nM, RXRa partner concentration 90 nM)
Procedure, shortened: (§1)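 For binding z-scores, the reference was random background probes on custom Agilent 4×180K protein-binding microarrays. These arrays were incubated 1 h with ligand-free nuclear receptor dimers in PBS pH 7.4, 2% milk, 0.02% Triton X-100, 1 mM DTT, 0.2 mg/mL BSA and 0.4 mg/ml salmon testes DNA. Fluorescence was scanned after antibody detection of each partner (one per run) and regression-normalized.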

[2] = tested on: PPARg:RXRa IVT, anti-PPARg (NR concentration 270 nM, RXRa partner concentration 90 nM)
Procedure, shortened: as §1

[3] = tested on: PPARg DBDmut:RXRa IVT, anti-PPARg (DBD mutation: PPARg1 K132A/R137A, NR concentration 270 nM, RXRa partner concentration 90 nM)
Procedure, shortened: as §1

[4] = tested on: PPARg DBDmut IVT, anti-PPARg (DBD mutation: PPARg1 K132A/R137A, NR concentration 270 nM)
Procedure, shortened: as §1

[5] = tested on: PPARg homodimer (NR concentration 180 nM)
Procedure, shortened: as §1

[6] = tested on: PXR:RXRa (NR concentration 270 nM, RXRa partner concentration 90 nM)
Procedure, shortened: as §1

[7] = tested on: PXR homodimer (NR concentration 270 nM)
Procedure, shortened: as §1

[8] = tested on: RARa:RXR (NR concentration 270 nM, RXRa partner concentration 90 nM)
Procedure, shortened: as §1

[9] = tested on: RARa homodimer (NR concentration 270 nM)
Procedure, shortened: as §1

[10] = tested on: RARb:RXRa (NR concentration 270 nM, RXRa partner concentration 90 nM)
Procedure, shortened: as §1

## ATCTCTAGATAAAGATAGTTCAGTGAATGCAAAT
[1]
  PBM binding z-score: -0.378
[2]
  PBM binding z-score: -0.22
[3]
  PBM binding z-score: 0.441
[4]
  PBM binding z-score: 0.839
[5]
  PBM binding z-score: 0.626
[6]
  PBM binding z-score: 0.206
[7]
  PBM binding z-score: 0.643
[8]
  PBM binding z-score: 0.29
[9]
  PBM binding z-score: 0.981
[10]
  PBM binding z-score: 0.124

## CGAACTAGGTAATTGACAGGACAGTGAATAGTAA
[1]
  PBM binding z-score: 5.41
[2]
  PBM binding z-score: 4.17
[3]
  PBM binding z-score: 0.954
[4]
  PBM binding z-score: 0.672
[5]
  PBM binding z-score: 0.615
[6]
  PBM binding z-score: -0.222
[7]
  PBM binding z-score: -0.131
[8]
  PBM binding z-score: -0.274
[9]
  PBM binding z-score: 0.178
[10]
  PBM binding z-score: -0.185

## CCTACTGGGCCAATGGTCATTGATTCCAATGCTC
[1]
  PBM binding z-score: 3.79
[2]
  PBM binding z-score: 4.11
[3]
  PBM binding z-score: 0.147
[4]
  PBM binding z-score: -0.523
[5]
  PBM binding z-score: -0.104
[6]
  PBM binding z-score: -0.581
[7]
  PBM binding z-score: -0.689
[8]
  PBM binding z-score: -0.388
[9]
  PBM binding z-score: -0.588
[10]
  PBM binding z-score: 0.311

## CAGGCTAGGTCAGGGCCAGTATAGGAGGAACGTT
[1]
  PBM binding z-score: 1.77
[2]
  PBM binding z-score: 2.27
[3]
  PBM binding z-score: -0.979
[4]
  PBM binding z-score: -1.24
[5]
  PBM binding z-score: 0.901
[6]
  PBM binding z-score: 0.235
[7]
  PBM binding z-score: -0.157
[8]
  PBM binding z-score: 0.946
[9]
  PBM binding z-score: 0.278
[10]
  PBM binding z-score: 3.6

## CCGACTGGGGCAAGGTTAGCATAACGCACAGCCA
[1]
  PBM binding z-score: 2.73
[2]
  PBM binding z-score: 2.99
[3]
  PBM binding z-score: -1.11
[4]
  PBM binding z-score: -0.288
[5]
  PBM binding z-score: 0.409
[6]
  PBM binding z-score: -0.179
[7]
  PBM binding z-score: -0.316
[8]
  PBM binding z-score: -0.0446
[9]
  PBM binding z-score: -0.606
[10]
  PBM binding z-score: 1.22

## ACTCGGAGGACAAAGGTCAGACCTACGCCAGTGA
[1]
  PBM binding z-score: 0.683
[2]
  PBM binding z-score: 3.73
[3]
  PBM binding z-score: 0.128
[4]
  PBM binding z-score: -0.307
[5]
  PBM binding z-score: 3.27
[6]
  PBM binding z-score: 4.16
[7]
  PBM binding z-score: 0.401
[8]
  PBM binding z-score: 5.43
[9]
  PBM binding z-score: 1.5
[10]
  PBM binding z-score: 4.5

## GGAACGAGGGCAAGTTGAAAGCAGAGTTTGATGG
[1]
  PBM binding z-score: 3.88
[2]
  PBM binding z-score: 2.91
[3]
  PBM binding z-score: -0.0232
[4]
  PBM binding z-score: -0.635
[5]
  PBM binding z-score: 0.201
[6]
  PBM binding z-score: 0.652
[7]
  PBM binding z-score: 0.377
[8]
  PBM binding z-score: 0.519
[9]
  PBM binding z-score: -0.328
[10]
  PBM binding z-score: 2.53

## CCCTACGGGTCACTCCAGGTTATAGCATCGGAGT
[1]
  PBM binding z-score: 0.284
[2]
  PBM binding z-score: 2.29
[3]
  PBM binding z-score: -0.814
[4]
  PBM binding z-score: -0.254
[5]
  PBM binding z-score: 2.92
[6]
  PBM binding z-score: 5.1
[7]
  PBM binding z-score: 0.472
[8]
  PBM binding z-score: 3.75
[9]
  PBM binding z-score: 0.949
[10]
  PBM binding z-score: 3.66

## CGTCCAAGTTCATAGGAGGTCAGTGAAGACAGAT
[1]
  PBM binding z-score: 0.698
[2]
  PBM binding z-score: 1.81
[3]
  PBM binding z-score: 0.494
[4]
  PBM binding z-score: 0.544
[5]
  PBM binding z-score: 3.04
[6]
  PBM binding z-score: 6.14
[7]
  PBM binding z-score: 9.37
[8]
  PBM binding z-score: 4.07
[9]
  PBM binding z-score: 1.68
[10]
  PBM binding z-score: 4.14

## CCGAGTAGGTTATGGGGCATTCATGCAACGGTGA
[1]
  PBM binding z-score: 3.37
[2]
  PBM binding z-score: 3.49
[3]
  PBM binding z-score: -0.836
[4]
  PBM binding z-score: 0.00847
[5]
  PBM binding z-score: 0.908
[6]
  PBM binding z-score: 0.114
[7]
  PBM binding z-score: -0.204
[8]
  PBM binding z-score: 0.175
[9]
  PBM binding z-score: 0.24
[10]
  PBM binding z-score: 0.981

## ACAGCCAGGTGATGAAGGTAACTCAGGCTATCAT
[1]
  PBM binding z-score: 0.0691
[2]
  PBM binding z-score: 0.392
[3]
  PBM binding z-score: -0.315
[4]
  PBM binding z-score: -0.803
[5]
  PBM binding z-score: -0.425
[6]
  PBM binding z-score: -0.407
[7]
  PBM binding z-score: -0.502
[8]
  PBM binding z-score: 0.0022
[9]
  PBM binding z-score: -0.504
[10]
  PBM binding z-score: -0.00483

## TTACTAAGGTGAAGGTCGTTGATCCCTCTGTAGA
[1]
  PBM binding z-score: 3.98
[2]
  PBM binding z-score: 4.68
[3]
  PBM binding z-score: 1.15
[4]
  PBM binding z-score: 0.702
[5]
  PBM binding z-score: 1.39
[6]
  PBM binding z-score: 1.84
[7]
  PBM binding z-score: 0.493
[8]
  PBM binding z-score: 2.6
[9]
  PBM binding z-score: 0.0273
[10]
  PBM binding z-score: 2.58
